Data reported in PubChem BioAssay (EPA / NIEHS).
Inconclusive results are not listed. Active and inactive are the calls of the source. Rule for the calls: active = hit-call score of the fitted dose curve at least 0.9, where 1 is the maximum; inconclusive = response in the unintended direction; inactive = score below 0.9.

What was measured:
[1] = molecular target: bovine Estrogen Receptor (ER), ESR1 (gene 407238) (UniProt P49884); assay: NVS_NR_bER: NovaScreen (NVS) Nuclear Receptor Binding Assay for bovine Estrogen Receptor (ER) (AID 2283345);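 note: actives lower the bound radioligand count which means they displace the ER ligand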
In short: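 Displacement of a radioligand from estrogen receptor in bovine uterine membrane preparations; scintillation signal taken at 18 hours, DMSO as baseline. Single-concentration duplicates (25 uM) preceded concentration-response follow-up of actives.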

[2] = molecular target: Estrogen receptor beta (Homo sapiens) (UniProt Q92731); assay: OT_ER_ERbERb_0480: Odyssey Thera (OT) 8-hour HEK293T Protein-Complementation Assay for Estrogen Receptor-beta/-beta Homodimer (AID 2283357);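 note: active means signal gain over DMSO baseline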
In short: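 Cells (HEK293T, stable ER-beta LBD PCA pair) are treated 8 hours, fixed and Draq5-stained; signal is fluorescence intensity increase relative to vehicle, fitted in the gain direction.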

[3] = molecular target: human Peroxisome Proliferator-activated Receptor alpha (PPARa), PPARA (gene 5465) (UniProt Q07869); assay: NVS_NR_hPPARa: NovaScreen (NVS) Nuclear Receptor Binding Assay for human Peroxisome Proliferator-activated Receptor alpha (PPARa) (AID 2283359);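 note: activity means loss of TR-FRET signal versus DMSO baseline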
In short: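 Chemicals were first screened in duplicate at 25 uM, and active ones were retested across concentration series. Binding was monitored by TR-FRET one hour after dosing, with decreased signal against DMSO counted as activity.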

[4] = molecular target: PGR (gene 5241) (UniProt P06401); assay: NVS_NR_hPR: NovaScreen (NVS) Nuclear Receptor Binding Assay for human Progestron Receptor (PR) (AID 2283360);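 note: active means loss of bound radioligand signal versus DMSO baseline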
In short: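 T47D-derived receptor preparation, cell-free, with tritiated or iodinated radioligand displacement measured by scintillation 18 h post-dosing. Single 25 uM duplicate screen, then concentration series; signal loss relative to DMSO.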

[5] = molecular target: Glucocorticoid receptor (Homo sapiens) (UniProt P04150); assay: NVS_NR_hGR: NovaScreen (NVS) Nuclear Receptor Binding Assay for human Glucocorticoid Receptor (GR) (AID 2283363);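 note: activity is loss of specific radioligand binding signal relative to DMSO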
In short: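 Competitive displacement of a labelled ligand was measured on cell-free receptor preparations after 16 h exposure. Initial testing used 25 uM in duplicate with plate controls; confirmed actives went into concentration series.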

[6] = molecular target: Estrogen receptor (Homo sapiens) (UniProt P03372); assay: OT_ER_ERaERa_1440: Odyssey Thera (OT) 24-hour HEK293T Protein-Complementation Assay for Estrogen Receptor-alpha/-alpha Homodimer (AID 2283349);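 note: hits raise fluorescence above DMSO for agonists and antagonists alike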
In short: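 Protein-fragment complementation between two human ERα ligand-binding domains (aa 310-547) in stably transfected HEK293T cells was monitored after 24 h treatment, using fluorescence intensity relative to vehicle controls.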

[7] = molecular target: T1, Estrogen receptor (Homo sapiens) + Estrogen receptor beta (Homo sapiens) (UniProt P03372+Q92731); assay: OT_ER_ERaERb_0480: Odyssey Thera (OT) 8-hour HEK293T Protein-Complementation Assay for Estrogen Receptor-alpha/-beta Heterodimer (AID 2283352)
In short: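 Increase in mean fluorescence intensity, measured by laser scanning plate cytometry, reported ER-alpha/ER-beta LBD complementation in HEK293T cells after 8 h chemical exposure. DMSO served as baseline; basal signal is low, punctate and cytoplasmic.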

[8] = molecular target: T1, Estrogen receptor (Homo sapiens) + Estrogen receptor beta (Homo sapiens); assay: OT_ER_ERaERb_1440: Odyssey Thera (OT) 24-hour HEK293T Protein-Complementation Assay for Estrogen Receptor-alpha/-beta Homodimer (AID 2283356);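 note: heteromer of ER alpha and ER beta binding domains; hits raise reporter fluorescence and both agonists and antagonists give an increase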
In short: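 Heterodimerisation of ERα (aa 310-547) and ERβ (aa 263-489) ligand binding domains was tracked as fluorescence gain in stably transfected HEK293T cells following 24 h dosing, normalised to DMSO controls.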

[9] = molecular target: human Thyroid Receptor Alpha (TRa), THRA (gene 7067) (UniProt P10827); assay: NVS_NR_hTRa_Antagonist: NovaScreen (NVS) Nuclear Receptor Binding Assay for human Thyroid Receptor Alpha Antagonism (TRa) (AID 2283362);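 note: activity is loss of signal relative to DMSO baseline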
In short: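 Chemicals were first screened in duplicate at 25 uM, then actives were retested in concentration series. Binding to the extracted receptor was measured 1 h after dosing by AlphaLISA chemiluminescence, with decreased signal versus DMSO scored as activity.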

[10] = molecular target: chimpanzee Androgen Receptor (AR), AR (gene 747460) (UniProt O97775); assay: NVS_NR_cAR: NovaScreen (NVS) Nuclear Receptor Binding Assay for chimpanzee Androgen Receptor (AR) (AID 2283346);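 note: radioligand displacement from AR measured by scintillation counting in a cell-free assay; a loss of bound radioligand signal versus DMSO counts as binding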
In short: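 Cell-free competition binding with insect-cell (Sf9/Sf21) extracted chimpanzee AR; scintillation signal from lysate at 72 h. Screened in duplicate at 25 uM, then concentration-response for actives; fitting relative to DMSO.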

[11] = molecular target: Estrogen receptor (Homo sapiens) (UniProt P03372); assay: OT_ER_ERaERa_0480: Odyssey Thera (OT) 8-hour HEK293T Protein-Complementation Assay for Estrogen Receptor-alpha/-alpha Homodimer (AID 2283351);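 note: rise in fluorescence from reassembled reporter fragments on ERα LBD homodimer in nucleus or whole cell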
In short: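 The readout is complementation of fragments fused to the human ER alpha ligand-binding domain (aa 310-547), stably expressed in HEK293T cells. After 8 h of exposure, the increase in nuclear/cytoplasmic fluorescence was measured by laser scanning cytometry and fitted relative to DMSO.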

[12] = molecular target: Nuclear receptor subfamily 1 group I member 2 (Homo sapiens) (UniProt O75469); assay: NVS_NR_hPXR: NovaScreen (NVS) Nuclear Receptor Binding Assay for human Pregnane X Receptor (PXR) (AID 2283365);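 note: a drop in FRET signal versus DMSO baseline means the compound binds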
In short: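 Binding was measured by time-resolved fluorescence resonance energy transfer after a 2 h exposure of extracted human PXR protein without cells. Compounds were first tested at 25 uM in duplicate, with concentration series for actives; DMSO defined baseline.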

[13] = molecular target: rat Mineralocorticoid Receptor (MR), Nr3c2 (gene 25672) (UniProt P22199); assay: NVS_NR_rMR: NovaScreen (NVS) Nuclear Receptor Binding Assay for rat Mineralocorticoid Receptor (MR) (AID 2283355)
In short: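 Adrenalectomized rat brain supernatant was dosed with test chemical, then radioligand binding was measured by scintillation counting at 24 h. Initial testing ran in duplicate at 25 uM, followed by concentration series for actives.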

[14] = molecular target: human Constitutive Androstane Receptor (CAR), NR1I3 (gene 9970) (UniProt Q14994); assay: NVS_NR_hCAR_Antagonist: NovaScreen (NVS) Nuclear Receptor Binding Assay for human Constitutive Androstane Receptor Antagonism (CAR) (AID 2283344)
In short: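 Cell-free TR-FRET binding read 1 h after dosing, antagonist mode; loss of signal versus DMSO baseline. Primary screen in duplicate at a single 25 uM; actives retested in concentration series.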

[15] = molecular target: Androgen Receptor/SRC-1 Co-activator, AR (gene 367) (UniProt P10275); assay: OT_AR_ARSRC1_0960: Odyssey Thera (OT) 16-hour HEK293T Protein-Complementation Assay for Androgen Receptor/SRC-1 Co-activator (AID 2283353);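 note: actives raise the signal above DMSO so potency reflects increased AR and SRC-1 complex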
In short: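 HEK293T cells stably expressing AR and SRC-1 fused to Venus YFP fragments, imaged 16 h after dosing. Nuclear/cytoplasmic fluorescence ratio at 488 nm from at least 400 cells per image; gain of signal relative to DMSO.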

[16] = molecular target: Bile acid receptor (Homo sapiens) (UniProt Q96RI1); assay: NVS_NR_hFXR_Antagonist: NovaScreen (NVS) Nuclear Receptor Binding Assay for human Farnesoid X Receptor Antagonism (FXR) (AID 2283350)
In short: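 Cell-free TR-FRET ligand-binding read-out on human FXR (NR1H4) in antagonist mode, measured 1 h after dosing. Primary screen in duplicate at 25 uM, actives retested in concentration series; signal loss scored versus DMSO.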

[17] = molecular target: Retinoic acid receptor alpha (Homo sapiens) (UniProt P10276); assay: NVS_NR_hRARa_Agonist: NovaScreen (NVS) Nuclear Receptor Binding Assay for human Retinoic Acid Alpha Receptor Agonism (RAR) (AID 2283361)
In short: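 Readout is time-resolved fluorescence resonance energy transfer after a 2 h exposure of cell-free extracted receptor protein. Initial testing used 25 uM in duplicate, with concentration-response follow-up for active chemicals.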

Measured: AC50

Glucocorticoid receptor (Homo sapiens), sequence (P04150 whole entry, looked up): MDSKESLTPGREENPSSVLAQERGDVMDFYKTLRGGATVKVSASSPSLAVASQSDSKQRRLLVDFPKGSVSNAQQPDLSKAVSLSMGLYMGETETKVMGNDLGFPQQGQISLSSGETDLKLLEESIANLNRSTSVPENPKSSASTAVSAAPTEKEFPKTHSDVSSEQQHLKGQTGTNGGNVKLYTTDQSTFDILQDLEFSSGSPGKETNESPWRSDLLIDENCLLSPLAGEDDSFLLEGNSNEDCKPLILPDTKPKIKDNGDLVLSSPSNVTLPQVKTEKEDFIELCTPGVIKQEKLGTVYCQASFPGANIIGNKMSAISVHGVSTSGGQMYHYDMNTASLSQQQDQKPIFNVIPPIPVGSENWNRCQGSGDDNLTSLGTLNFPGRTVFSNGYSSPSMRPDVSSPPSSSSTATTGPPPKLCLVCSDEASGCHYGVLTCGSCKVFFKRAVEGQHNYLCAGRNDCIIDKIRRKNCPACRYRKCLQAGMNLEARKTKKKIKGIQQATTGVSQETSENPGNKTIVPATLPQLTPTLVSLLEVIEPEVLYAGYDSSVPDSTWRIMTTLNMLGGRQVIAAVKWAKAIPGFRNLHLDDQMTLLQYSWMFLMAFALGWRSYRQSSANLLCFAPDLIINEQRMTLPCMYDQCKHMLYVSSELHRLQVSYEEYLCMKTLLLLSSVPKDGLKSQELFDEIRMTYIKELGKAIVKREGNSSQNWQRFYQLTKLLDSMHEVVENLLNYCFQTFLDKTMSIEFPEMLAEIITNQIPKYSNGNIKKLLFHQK
chimpanzee Androgen Receptor (AR), AR (gene 747460), sequence (O97775 whole entry, looked up): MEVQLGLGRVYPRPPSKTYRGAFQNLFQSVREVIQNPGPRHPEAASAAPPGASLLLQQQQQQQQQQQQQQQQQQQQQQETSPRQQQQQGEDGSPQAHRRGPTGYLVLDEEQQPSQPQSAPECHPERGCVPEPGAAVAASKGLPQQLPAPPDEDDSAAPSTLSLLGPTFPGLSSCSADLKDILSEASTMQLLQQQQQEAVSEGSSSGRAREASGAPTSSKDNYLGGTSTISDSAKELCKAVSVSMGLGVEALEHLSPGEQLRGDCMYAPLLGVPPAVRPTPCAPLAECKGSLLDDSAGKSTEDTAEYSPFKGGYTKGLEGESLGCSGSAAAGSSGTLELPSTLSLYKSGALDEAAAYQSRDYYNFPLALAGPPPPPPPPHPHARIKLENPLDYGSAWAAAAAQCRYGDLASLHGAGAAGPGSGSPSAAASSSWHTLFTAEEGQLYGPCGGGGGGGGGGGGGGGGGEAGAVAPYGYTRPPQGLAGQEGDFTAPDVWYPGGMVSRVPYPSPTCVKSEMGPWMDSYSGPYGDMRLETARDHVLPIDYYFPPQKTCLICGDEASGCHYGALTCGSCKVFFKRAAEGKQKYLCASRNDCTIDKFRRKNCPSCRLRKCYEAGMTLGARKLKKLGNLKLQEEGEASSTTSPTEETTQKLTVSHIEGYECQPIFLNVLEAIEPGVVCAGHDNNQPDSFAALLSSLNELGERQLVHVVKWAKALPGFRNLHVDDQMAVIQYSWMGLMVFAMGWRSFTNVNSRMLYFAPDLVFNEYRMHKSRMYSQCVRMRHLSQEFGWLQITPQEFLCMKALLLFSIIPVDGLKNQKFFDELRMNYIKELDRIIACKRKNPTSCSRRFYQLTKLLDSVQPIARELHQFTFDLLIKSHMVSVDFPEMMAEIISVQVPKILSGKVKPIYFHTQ
human Thyroid Receptor Alpha (TRa), THRA (gene 7067), sequence (P10827 whole entry, looked up): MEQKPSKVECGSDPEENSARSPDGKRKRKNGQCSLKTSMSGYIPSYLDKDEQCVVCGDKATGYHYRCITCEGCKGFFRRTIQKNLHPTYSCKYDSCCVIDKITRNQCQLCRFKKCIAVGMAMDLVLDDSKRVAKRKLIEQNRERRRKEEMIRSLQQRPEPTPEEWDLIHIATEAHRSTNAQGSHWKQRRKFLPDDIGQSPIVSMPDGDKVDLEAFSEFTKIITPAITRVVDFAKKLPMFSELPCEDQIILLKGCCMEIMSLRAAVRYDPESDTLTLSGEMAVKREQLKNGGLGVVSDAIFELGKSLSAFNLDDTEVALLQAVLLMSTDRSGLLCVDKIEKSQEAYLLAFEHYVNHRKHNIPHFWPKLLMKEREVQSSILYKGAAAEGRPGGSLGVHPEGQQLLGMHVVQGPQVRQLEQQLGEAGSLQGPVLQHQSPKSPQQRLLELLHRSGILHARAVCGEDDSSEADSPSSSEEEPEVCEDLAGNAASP
Estrogen receptor (Homo sapiens), sequence (P03372 whole entry, looked up, the tested form may be a part): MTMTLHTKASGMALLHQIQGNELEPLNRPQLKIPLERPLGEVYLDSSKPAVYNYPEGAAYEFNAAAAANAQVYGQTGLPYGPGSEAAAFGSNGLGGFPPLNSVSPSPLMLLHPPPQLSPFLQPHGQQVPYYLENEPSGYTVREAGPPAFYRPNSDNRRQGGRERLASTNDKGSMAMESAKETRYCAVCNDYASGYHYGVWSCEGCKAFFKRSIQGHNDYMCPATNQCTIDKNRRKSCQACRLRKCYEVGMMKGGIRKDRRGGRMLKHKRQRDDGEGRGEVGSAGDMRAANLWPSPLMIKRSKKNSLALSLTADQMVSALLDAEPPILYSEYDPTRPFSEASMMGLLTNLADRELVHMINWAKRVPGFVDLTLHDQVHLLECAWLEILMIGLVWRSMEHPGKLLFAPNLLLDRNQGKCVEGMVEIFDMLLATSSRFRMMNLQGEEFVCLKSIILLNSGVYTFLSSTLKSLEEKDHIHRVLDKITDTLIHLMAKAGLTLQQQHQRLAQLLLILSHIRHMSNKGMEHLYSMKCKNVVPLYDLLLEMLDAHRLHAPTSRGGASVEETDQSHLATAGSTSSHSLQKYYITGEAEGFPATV
T1 sequence (P03372 whole entry, looked up, the tested form may be a part): as above
T1 sequence (Q92731 whole entry, looked up, the tested form may be a part): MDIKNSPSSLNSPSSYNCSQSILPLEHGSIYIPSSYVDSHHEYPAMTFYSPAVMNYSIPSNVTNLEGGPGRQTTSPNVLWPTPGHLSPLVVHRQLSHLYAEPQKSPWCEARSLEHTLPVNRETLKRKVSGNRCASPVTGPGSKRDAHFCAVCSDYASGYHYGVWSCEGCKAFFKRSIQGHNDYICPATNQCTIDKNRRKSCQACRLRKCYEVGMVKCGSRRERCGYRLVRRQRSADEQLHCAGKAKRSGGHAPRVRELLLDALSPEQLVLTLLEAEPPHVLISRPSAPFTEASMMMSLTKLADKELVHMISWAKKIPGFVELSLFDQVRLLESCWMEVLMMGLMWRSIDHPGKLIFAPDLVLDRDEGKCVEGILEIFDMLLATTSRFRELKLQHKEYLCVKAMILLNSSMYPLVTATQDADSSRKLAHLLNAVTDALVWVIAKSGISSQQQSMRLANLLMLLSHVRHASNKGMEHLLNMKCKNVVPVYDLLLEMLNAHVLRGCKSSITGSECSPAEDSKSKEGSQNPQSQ
Nuclear receptor subfamily 1 group I member 2 (Homo sapiens), sequence (O75469 whole entry, looked up): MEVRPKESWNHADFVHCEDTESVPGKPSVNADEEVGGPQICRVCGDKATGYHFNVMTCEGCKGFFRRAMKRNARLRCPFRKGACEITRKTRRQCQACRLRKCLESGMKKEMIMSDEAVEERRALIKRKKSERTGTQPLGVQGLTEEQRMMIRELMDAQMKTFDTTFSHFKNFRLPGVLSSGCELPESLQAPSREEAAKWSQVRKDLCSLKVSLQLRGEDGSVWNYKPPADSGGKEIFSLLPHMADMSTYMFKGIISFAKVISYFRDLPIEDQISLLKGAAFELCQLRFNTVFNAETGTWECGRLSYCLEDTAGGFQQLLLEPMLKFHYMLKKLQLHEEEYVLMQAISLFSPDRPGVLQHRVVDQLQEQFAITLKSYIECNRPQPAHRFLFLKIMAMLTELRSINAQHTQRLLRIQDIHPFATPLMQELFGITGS
human Peroxisome Proliferator-activated Receptor alpha (PPARa), PPARA (gene 5465), sequence (Q07869 whole entry, looked up): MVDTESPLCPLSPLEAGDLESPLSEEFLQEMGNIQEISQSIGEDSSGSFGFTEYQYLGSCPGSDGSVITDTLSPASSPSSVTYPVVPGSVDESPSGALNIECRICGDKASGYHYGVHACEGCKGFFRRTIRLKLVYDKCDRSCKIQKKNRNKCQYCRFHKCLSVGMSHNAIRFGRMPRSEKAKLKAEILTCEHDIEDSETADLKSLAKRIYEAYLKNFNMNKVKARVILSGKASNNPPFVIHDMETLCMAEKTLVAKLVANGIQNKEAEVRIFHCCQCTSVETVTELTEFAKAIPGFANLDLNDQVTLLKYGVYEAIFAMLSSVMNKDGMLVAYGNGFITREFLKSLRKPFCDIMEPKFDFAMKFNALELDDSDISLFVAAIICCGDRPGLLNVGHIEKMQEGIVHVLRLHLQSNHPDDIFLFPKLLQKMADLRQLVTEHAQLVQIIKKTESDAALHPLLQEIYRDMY
bovine Estrogen Receptor (ER), ESR1 (gene 407238), sequence (P49884 whole entry, looked up): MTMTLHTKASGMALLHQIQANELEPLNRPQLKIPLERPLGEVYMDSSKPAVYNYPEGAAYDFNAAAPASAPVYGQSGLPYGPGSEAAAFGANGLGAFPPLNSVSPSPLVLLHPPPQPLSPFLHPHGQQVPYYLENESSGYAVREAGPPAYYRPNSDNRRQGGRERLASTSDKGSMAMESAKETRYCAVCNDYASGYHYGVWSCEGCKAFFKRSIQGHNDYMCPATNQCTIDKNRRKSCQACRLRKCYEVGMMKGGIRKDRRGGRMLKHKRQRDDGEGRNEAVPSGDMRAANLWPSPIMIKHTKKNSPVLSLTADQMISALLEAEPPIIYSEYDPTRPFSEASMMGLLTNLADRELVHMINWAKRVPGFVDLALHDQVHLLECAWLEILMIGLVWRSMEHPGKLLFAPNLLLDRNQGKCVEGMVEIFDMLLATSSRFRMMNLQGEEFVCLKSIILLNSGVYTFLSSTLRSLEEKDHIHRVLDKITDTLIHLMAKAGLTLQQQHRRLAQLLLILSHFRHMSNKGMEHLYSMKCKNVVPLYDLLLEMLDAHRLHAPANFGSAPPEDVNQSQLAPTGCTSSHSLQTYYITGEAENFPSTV
Estrogen receptor beta (Homo sapiens), sequence (Q92731 whole entry, looked up, the tested form may be a part): as the sequence (Q92731 whole entry, looked up, the tested form may be a part) above

CC(C)(c1cc(Br)c(O)c(Br)c1)c1cc(Br)c(O)c(Br)c1
active: [3] 8.19 µM | [4] 23.9 µM | [5] 4.97 µM
inactive: [1] | [2]

CCCCCCCCCCCO
inactive: [1] | [6] | [7] | [8] | [2] | [3]
active: [9] 28.4 µM

OC12N=C(c3ccccc3)SC1Cc1cc(Cl)ccc12 (stereo not drawn)
inactive: [1] | [10] | [6] | [7] | [8] | [2] | [3]

CCCCCCCCN(C)CCCCCCCC
inactive: [1] | [6] | [4]

CCCOC(=O)c1cc(O)c(O)c(O)c1
inactive: [1] | [6]
active: [11] 50 µM | [7] 39.8 µM | [8] 49 µM | [2] 25.4 µM

CCOC(=O)O[C@H](C)OC(=O)c1ccc2c(c1)cc(C(=O)NC1CCN(C(C)C)CC1)n2Cc1cc(-c2ccc(Cl)s2)on1
inactive: [6] | [11] | [8] | [2]
active: [10] 17.8 µM | [5] 4.59 µM

O=C1CCC(C2CCCCC2)CC1
inactive: [10] | [2] | [9] | [12]

c1ccc(C[n+]2cccc3ccccc32)cc1
inactive: [1] | [6] | [7] | [8] | [2]

O=CCCCC=O
inactive: [1] | [6] | [11] | [13] | [3] | [12]

Cc1c2ccccc2c(C)c2c1ccc1ccccc12
inactive: [14] | [1] | [10] | [6] | [7] | [2] | [3]
active: [15] 13.7 µM | [4] 15.6 µM | [5] 15.3 µM

CCN(CC)C(=O)c1cc(S(=O)(=O)Cc2ccccc2)c(N2CCC(c3ccccc3)CC2)cc1N(CC)CCN(C)C
inactive: [14] | [6] | [11] | [2] | [17]
active: [10] 12.6 µM | [16] 10.1 µM | [5] 14.2 µM | [12] 15.4 µM
